The values that follow come from PubChem BioAssay (Tox21).

Assay [1] is described as follows: qHTS assay to identify small molecule agonists of the vitamin D receptor (VDR) signaling pathway - cell viability counter screen (AID 743224). Note: nearly all actives have a fitted effect of over 50% in size. Note: potency is the fitted concentration of half-maximal effect. Particulars: VDR-bla HEK293T viability, CellTiter-Glo luminescence, 16 h; series mostly up to 62.6 µM. An outline of the steps: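 CellTiter-Glo viability readout on VDR-bla cells, measured after 16 h of compound treatment at 37C in the same wells.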
Background: qHTS replaces the single test concentration by a dilution series.

A short description of assay [2]: qHTS assay to identify small molecule antagonists of the vitamin D receptor (VDR) signaling pathway - cell viability counter screen (AID 743225). Note: nearly all actives have a fitted effect of over 50% in size. Note: potency is the fitted concentration of half-maximal effect. Particulars: VDR-bla HEK293T viability, CellTiter-Glo luminescence, 16 h; series mostly up to 61 µM. The gist of the method: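 Luminescent cell viability (CellTiter-Glo) in VDR-bla HEK 293T cells after 16 h compound exposure at 37C in the presence of 3 nM final 1-alpha,25-dihydroxy vitamin D3.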

Assay [3] can be described thus: qHTS assay to identify small molecule agonists of the NFkB signaling pathway - cell viability counter screen (AID 1159515; calls by dose curve; note: nearly all actives have a fitted effect of over 55% in size; note: potency is the fitted concentration of half-maximal effect). To be noted: NFkB-bla ME-180 viability, CellTiter-Glo luminescence, 5 h; series mostly up to 61 µM. The gist of the method:
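Tox21 library compounds were tested for cytotoxicity against NFkB-bla ME-180 cells during a 5 hr exposure at 37 C. CellTiter-Glo luminescence served as the viability read-out.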

A short description of assay [4]: qHTS assay to identify small molecule agonists of the endoplasmic reticulum stress response signaling pathway - cell viability counter screen (AID 1159517; calls by dose curve; note: nearly all actives have a fitted effect of over 50% in size; note: potency is the fitted concentration of half-maximal effect). Particulars: ESRE-bla HeLa viability, CellTiter-Glo luminescence, 5 h; series mostly up to 61 µM. An outline of the steps: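 After overnight attachment, ESRE-bla HeLa cells were treated with Tox21 library compounds for 5 hr. CellTiter-Glo luminescence, read 30 min post-addition at room temperature, reported viability.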

Assay [5] in a line: qHTS assay to identify small molecule antagonists of the retinoid-related orphan receptor gamma (ROR-gamma) signaling pathway - cell viability counter screen (AID 1159520). Note: nearly all actives have a fitted effect of over 50% in size. Note: potency is the fitted concentration of half-maximal effect. To be noted: Tet-on RORgamma CHO cells viability, ATP luminescence, 16 h; series mostly up to 92.4 µM. The gist of the method: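 Cytotoxicity was read from cellular ATP (CellTiter-Glo luminescence) after 16 hr at 37 C with 1 uM doxycycline induction. The inducer was added 2 hr after compound transfer to Tet-on ROR gamma CHO cells.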

Assay [6] has as its target Nuclear receptor ROR-gamma (Homo sapiens) (UniProt P51449). In words: qHTS assay to identify small molecule antagonists of the retinoid-related orphan receptor gamma (ROR-gamma) signaling pathway (AID 1159521; note: nearly all actives have a fitted effect of over 50% in size; note: potency is the fitted concentration of half-maximal effect). Particulars: Tet-on RORgamma CHO cells, RORE-luciferase, 16 h; series mostly up to 92.4 µM. The gist of the method:
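CHO cells expressing RORγ under a TET-on promoter, luciferase under RORE control. Dox 1 uM final, 16 h; compounds added 2 h prior. Luminescence decrease measured.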

Assay [7] can be described thus: qHTS assay to identify small molecule agonists of the AP-1 signaling pathway - cell viability counter screen (AID 1159525; calls by dose curve; note: nearly all actives have a fitted effect of over 55% in size; note: potency is the fitted concentration of half-maximal effect). To be noted: ME-180 AP-1-bla cells viability, ATP luminescence, 5 h; series mostly up to 76.8 µM. An outline of the steps: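 Intracellular ATP by Cell Titer Glo luminescence (30 min, RT) in the same ME-180 AP-1-bla wells after the 5 h compound exposure at 37 °C. Normalised to tetra n-octyl ammonium bromide and DMSO controls.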

Assay [8] in a line: qHTS assay to identify small molecule agonists of the AP-1 signaling pathway (AID 1159526; calls by dose curve). To be noted: ME-180 (cervical carcinoma) AP-1-bla reporter, beta-lactamase FRET ratio, 5 h; series mostly up to 76.8 µM.
Assay [9] concerns the target Retinoic acid receptor RXR-alpha (Homo sapiens) (UniProt P19793). In words: qHTS assay to identify small molecule agonists of the RXR signaling pathway (AID 1159527; calls by dose curve; note: nearly all actives have a fitted effect of over 35% in size). To be noted: HEK293T RXRa-UAS-bla, beta-lactamase ratio, 16 h; series mostly up to 76.8 µM. The gist of the method: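 Beta-lactamase reporter assay, agonist format. Engineered HEK 293T line, charcoal-stripped FBS at 2%, overnight (16 hr) exposure, fluorescence at 460 and 530 nm after 405 nm excitation.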

Results filed as inconclusive are left out. Activity calls are given as the source filed them. Unless noted, calls come from the whole dose curve; as a rule, active = well fitted curve in the direction sought with a large enough effect in the repeat runs; inconclusive = weak or mixed curves; inactive = no such curve, though single readings can be large; an effect the other way counts as inactive or inconclusive.

Retinoic acid receptor RXR-alpha (Homo sapiens), sequence (P19793 whole entry, looked up): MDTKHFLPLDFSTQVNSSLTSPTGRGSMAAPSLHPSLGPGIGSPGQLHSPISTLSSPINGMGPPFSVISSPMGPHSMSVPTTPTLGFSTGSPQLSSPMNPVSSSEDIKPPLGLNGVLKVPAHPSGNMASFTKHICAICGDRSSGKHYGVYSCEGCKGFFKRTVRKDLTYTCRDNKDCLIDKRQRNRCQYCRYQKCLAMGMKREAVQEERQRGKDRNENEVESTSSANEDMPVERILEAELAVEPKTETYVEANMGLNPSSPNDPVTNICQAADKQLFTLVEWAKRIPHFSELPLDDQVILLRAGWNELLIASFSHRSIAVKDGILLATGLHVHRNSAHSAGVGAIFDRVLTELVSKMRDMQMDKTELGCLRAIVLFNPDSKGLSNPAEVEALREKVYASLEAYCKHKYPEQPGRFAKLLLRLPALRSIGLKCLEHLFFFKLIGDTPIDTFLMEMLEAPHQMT

On to `COC(=O)/C=C(\C)OP(=O)(OC)OC`, for which the Potency entry in assay [1], in assay [2], in assay [3], in assay [4], in [5] and in assay [6] was “inactive” in each case. Besides, the Potency entry in assay [7], in assay [8] and in assay [9] was “inactive” throughout.
Regarding `C=CC(=O)[O][Sn]([CH2]CCC)([CH2]CCC)[CH2]CCC`, the Potency in [1] was 1380 nM (active); in assay [2] it was 3090 nM (active); in [3], 977 nM (active); in assay [4], 977 nM (active); in assay [5], 1090 nM (active); in assay [6], 611 nM (active). Further, in [7], the Potency was 2450 nM (active).
In the case of `CCC[CH2][Sn]([CH2]CCC)([CH2]CCC)[O][Sn]([CH2]CCC)([CH2]CCC)[CH2]CCC`, the Potency in assay [1] was 603 nM (active); in [2], 852 nM (active); in assay [3] it was 240 nM (active); in [4], 269 nM (active); in [5], 336 nM (active); in assay [6], 168 nM (active). Further, in assay [7], the Potency was 537 nM (active).
